Compound activity from PubChem BioAssay.
Pf Dd2 inh – P. falciparum Dd2 growth inhibition. SYBR Green, 72 h; hits give low values. activity change, % at 10 µM. 2.3% of 94,000 active. AID 1159554; in the data active = activity change below about -80%; inconclusive = no clear call, values can overlap the other calls
C diff HTS – blocks growth of Clostridium difficile | growth activity, negative = inhibition, % at 16 µg/mL (by protocol) | 0.25% of 86,000 active | Clostridium difficile clinical isolate growth, OD600, 24 h; hits give low values;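 active = mean growth activity at or below -80% and every replicate also at or below -80%; inconclusive = mean at or below -80% but some replicate above -80%; inactive = mean growth activity above -80%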;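 also: 0% = DMSO wells and -100% = levofloxacin 16 µg/mL wells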
T cruzi growth-1 – blocks T. cruzi growth in NIH3T3 culture. T. cruzi beta-gal in NIH3T3, GalScreen luminescence, 90 h. inhibition, % at 8.34 µM. 5.9% of 77,000 active;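 active = mean inhibition above about 93%, with at least 55% of replicates each passing it, limit read from the data, passing the limit was not always enough; inconclusive = only one of those two conditions holds; inactive = neither condition holds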
T cruzi growth-2 – Trypanosoma cruzi proliferation inhibition. 72% of 5,600 active. inhibition, % at 8.35 µM. shares compounds with T cruzi growth-1. T. cruzi beta-gal in NIH3T3, GalScreen luminescence, 90 h;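 active = mean replicate inhibition above about 95% and at least 55% of replicates individually reaching it, limit read from the data; inconclusive = only one of the two criteria is met; inactive = neither criterion is met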
T cruzi growth-3 – inhibitors of T. cruzi proliferation. 21% of 5,600 active. inhibition, % at 2.09 µM. shares compounds with T cruzi growth-1. T. cruzi beta-gal in NIH3T3, GalScreen luminescence, 90 h;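 active = mean inhibition above about 95%, with at least 55% of replicates also reaching it, limit read from the data; inconclusive = meets just one of the two conditions; inactive = meets neither condition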;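 also: plate controls were neutral control median for no effect and positive control median for full effect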
3T3 cytotox – NIH/3T3 (mouse) viability loss | shares compounds with T cruzi growth-1 | NIH/3T3 viability, CellTiter-Glo ATP luminescence, 90 h | cytotoxicity (signal decrease), % at 8.35 µM | 14% of 5,600 active | AID 651742;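 active = mean signal decrease across replicates above about 35% based on untreated-well scatter, with enough replicates individually passing, limit read from the data; inconclusive = no rule stated though some were filed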;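 also: 0% = median of neutral control wells and 100% = median of positive control wells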
3T3 cytotox 2 – cytotoxicity in mouse NIH/3T3 fibroblasts; shares compounds with T cruzi growth-1; NIH/3T3 viability, CellTiter-Glo ATP luminescence, 90 h; inhibition, % at 24.9 µM; 56% of 5,600 active;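 active = mean loss of cell viability signal at or above a set limit, and enough replicates individually reaching it; inconclusive = meets only the mean limit or only the replicate share; inactive = meets neither condition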;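 also: 0% = median of neutral control wells and 100% = median of positive control wells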
Starred values were filed as active, the others as inactive; ? = inconclusive; nt = no result shown. Most compounds without a hit are left out; they make up all but 6.8% or so of the library.

SMILES	Pf Dd2 inh	C diff HTS	T cruzi growth-1	T cruzi growth-2	T cruzi growth-3	3T3 cytotox	3T3 cytotox 2
C[C@@H]1CN([C@H](C)CO)C(=O)c2cc(NC(=O)Nc3cccc4ccccc34)ccc2O[C@@H](C)CCCCO[C@@H]1CN(C)Cc1ccccc1	-65.7	23.6	nt	nt	nt	nt	nt
CCc1cnc(N2[C@@H](C#N)[C@H](c3ccccc3)[C@@H]2CO)s1	12.6	0.7	27.4	nt	nt	nt	nt
C/C=C/c1ccc2c(c1)O[C@@H](CN(C)C(C)=O)[C@@H](C)CN([C@H](C)CO)S2(=O)=O	-13.1	-0.3	nt	nt	nt	nt	nt
O=C(C[C@H]1C[C@@H]2c3cc(NC(=O)c4cccnc4)ccc3O[C@@H]2[C@@H](CO)O1)NCCc1ccccc1	-30.5	0.4	128.7*	0.4	-1.8	-29.6	-10.5
CCNC(=O)C[C@@H]1CC[C@H]2[C@@H](COC[C@@H](O)CN2C(=O)c2cccnc2)O1	5.5	nt	15.2	nt	nt	nt	nt
COCC(=O)Nc1ccc2c(c1)OC[C@H](C)N(C)C[C@@H](C)[C@H](OC)CN(C)C2=O	23.2	-1.4	16.5	nt	nt	nt	nt
C[C@@H]1CN([C@H](C)CO)C(=O)c2cc(NC(=O)c3ccccc3)ccc2O[C@@H](C)CCCCO[C@H]1CN(C)C(=O)Nc1cccc2ccccc12	-69.9	-4.0	92.7	nt	nt	nt	nt
COCCN(C[C@@H]1N[C@@H](CO)[C@H]1c1ccc(-c2cccc(F)c2)cc1)C(C)=O	8.0	-2.7	?	27.4	-2.9	-12.1	13.7
COc1ccccc1CN(C)C[C@H]1OCc2cn(nn2)CCCC(=O)N([C@H](C)CO)C[C@H]1C	3.3	-0.5	12.8	nt	nt	nt	nt
CO[C@H]1CN(C)C(=O)c2ccc(NC(=O)C3CC3)cc2OC[C@@H](C)N(C(=O)c2ccncc2)C[C@H]1C	21.1	0.2	-8.1	nt	nt	nt	nt
N#Cc1ccc(-c2ccc3c(c2)[C@H]2[C@H](CCN2C(=O)Cc2ccccc2)[C@@H](CO)N3)cc1	-23.1	-3.3	80.9	nt	nt	nt	nt
CCCNC(=O)[C@@H]1[C@@H](CO)[C@@H]2Cn3c(cccc3=O)[C@@H]2N1C(=O)CC1CC1	17.6	-0.1	80.5	nt	nt	nt	nt
COc1ccccc1CNC(=O)C[C@@H]1CC[C@@H]2[C@H](COC[C@H](O)CN2Cc2cccc(-c3ccncc3)c2)O1	nt	-16.2	117.4*	82.7	73.0	-12.1	55.4*
O=C(C[C@H]1C=C[C@@H](NC(=O)Nc2ccc(F)cc2)[C@@H](CO)O1)NCc1cccc(F)c1	nt	4.2	nt	nt	nt	nt	nt
C[C@H]1CN([C@@H](C)CO)C(=O)c2cccc(NC(=O)c3ccc(-c4nccs4)cc3)c2O[C@@H]1CN(C)Cc1ccccc1	-17.8	2.2	71.1	nt	nt	nt	nt
O=C(c1cnccn1)N1CC(=O)N2[C@H](C1)[C@@H](c1ccc(-c3ccccc3)cc1)[C@@H]2CO	-13.9	-0.7	nt	nt	nt	nt	nt
C[C@@H]1CCCCO[C@@H](CN(C)S(=O)(=O)c2ccc(F)cc2)[C@@H](C)CN([C@@H](C)CO)C(=O)c2cc(NS(=O)(=O)c3ccc(F)cc3)ccc2O1	-69.7	0.6	72.1	nt	nt	nt	nt
O=C(C[C@H]1CC[C@@H]2[C@H](COC[C@H](O)CN2CCC(F)(F)F)O1)N1CCC(Cc2ccccc2)CC1	19.5	-4.0	53.3	nt	nt	nt	nt
C[C@@H]1CCCCO[C@@H](CN(C)C(=O)Nc2cccc3ccccc23)[C@H](C)CN([C@H](C)CO)C(=O)c2cc(NC(=O)Nc3ccc(F)cc3)ccc2O1	-51.1	10.7	95.8*	102.0*	109.1*	-10.0	2.5
Cc1ccc(S(=O)(=O)N2CC[C@@H]3[C@@H](CO)Nc4ccc(-c5ccccc5F)cc4[C@@H]32)cc1	-53.7	2.6	115.9*	99.7*	102.8*	15.1	16.9
C[C@H]1CN([C@@H](C)CO)C(=O)c2cc(NC(=O)C3CC3)ccc2O[C@@H]1CN(C)C(=O)Nc1ccc2c(c1)OCO2	4.5	1.3	14.1	nt	nt	nt	nt
C/C=C/c1ccc2c(c1)O[C@H](CN(C)C(=O)c1ccccc1)[C@H](C)CN([C@H](C)CO)S2(=O)=O	-8.5	-3.4	nt	nt	nt	nt	nt
COCCNC(=O)C[C@H]1CC[C@@H]2[C@H](COC[C@@H](O)CN2Cc2cccc(-c3ccncc3)c2)O1	9.0	8.5	108.6*	91.6	86.8	-3.3	3.4
CN(C)c1ccc2c(c1)[C@@H]1C[C@H](CC(=O)NCc3ccc(Oc4ccccc4)cc3)O[C@H](CO)[C@@H]1O2	-53.9	-3.5	121.7*	42.9	12.3	-1.3	?
